Laboratory results as given in PubChem BioAssay (NCI).
This is part of a sample that, as a whole, favours compounds with a hit. Of some 83,000 tested, about 20% had one in any assay.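 In brief: 96-well plates, 48 h treatment, single concentration, percent growth endpoint.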 A number with no mark means an inactive call. Calls of active or inactive are those of the source. The calls were made as follows: active = growth percent below 10; inactive = the rest.

How the values were obtained:
Experiment in all cases: NCI-60 one-dose screen, 48 h (100 = growth as untreated, 0 = no growth, -100 = all killed)
Settings in all cases: 10 µM
NCI-H23 lung = tested on: NCI-H23 lung
NCI-H226 lung = tested on: NCI-H226 lung
HOP-62 NSCLC = tested on: HOP-62 NSCLC
NCI-H460 lung = tested on: NCI-H460 lung
NCI-H522 lung = tested on: NCI-H522 lung
A549/ATCC NSCLC = tested on: A549/ATCC NSCLC
DU-145 prostate = tested on: DU-145 prostate
K-562 leukemia = tested on: K-562 leukemia
MALME-3M melanoma = tested on: MALME-3M melanoma
MDA-MB-231 breast = tested on: MDA-MB-231 breast
RXF 393 renal = tested on: RXF 393 renal
SF-268 CNS = tested on: SF-268 CNS
SF-295 CNS = tested on: SF-295 CNS
SF-539 CNS = tested on: SF-539 CNS
UACC-257 melanoma = tested on: UACC-257 melanoma
M14 melanoma = tested on: M14 melanoma
786-0 renal = tested on: 786-0 renal
COLO 205 colon = tested on: COLO 205 colon

SMILES | growth (NCI-H23 lung) | growth (NCI-H226 lung) | growth (HOP-62 NSCLC) | growth (NCI-H460 lung) | growth (NCI-H522 lung) | growth (A549/ATCC NSCLC) | growth (DU-145 prostate) | growth (K-562 leukemia) | growth (MALME-3M melanoma) | growth (MDA-MB-231 breast) | growth (RXF 393 renal) | growth (SF-268 CNS) | growth (SF-295 CNS) | growth (SF-539 CNS) | growth (UACC-257 melanoma) | growth (M14 melanoma) | growth (786-0 renal) | growth (COLO 205 colon)
O=C1/C=C/[C@@H](O)[C@@H]2C[C@@H](O)C[C@H]2/C=C/CCC[C@H](CCc2ccc(C(F)(F)F)cc2)O1 | -10.5% (active) | 0.477% (active) | -4.15% (active) | 9.42% (active) | -58.5% (active) | 8.38% (active) | 19.5% | 11.7% | -13.9% (active) | -84% (active) | -31.6% (active) | 4.75% (active) | 11.4% | 25.2% | 10.5% | 7.65% (active) | – | –
Nc1ncc(-c2cnn(C3CCNCC3)c2)cc1-c1nc2ccccc2o1 | 20.2% | 15.8% | 24.3% | -0.928% (active) | 19.7% | 7.74% (active) | 15.2% | -60% (active) | – | 27.1% | -29.5% (active) | -0.542% (active) | 94.5% | -33.8% (active) | -82% (active) | -88.7% (active) | 19.5% | -73.7% (active)
COc1cccc2ccc(CC(O)(c3ccccc3)c3ccccc3)nc12 | 89.6% | 71.2% | 86.8% | 90.8% | 93.5% | 95.5% | 98.1% | 91.9% | 101% | 85% | 108% | 93.7% | 86.4% | 103% | 95.5% | 94.3% | 96.7% | 95.4%
O=C(N/N=C/c1c(Cl)cccc1Cl)c1ccccc1Nc1cccc(C(F)(F)F)c1 | 102% | 99.4% | 111% | 88.6% | 84.9% | – | – | 77.2% | – | 83.2% | – | 95.5% | 61.5% | 75% | 102% | 99.4% | 102% | 126%
COc1ccc2c(c1)C(=O)/C(=C/c1ncc([N+](=O)[O-])n1C)O2 | -5.43% (active) | -24.6% (active) | -27% (active) | -42.6% (active) | -51.5% (active) | -27.8% (active) | -13.6% (active) | 1.52% (active) | -56.2% (active) | -18.1% (active) | -54.4% (active) | -39.7% (active) | -18.4% (active) | -29.4% (active) | -43.9% (active) | -37.7% (active) | -26.3% (active) | -47.5% (active)
S=C1N(c2ccccc2)CN(C2CCCCC2)CN1c1ccccc1 | 100% | 98.7% | 99.9% | 105% | -29.7% (active) | 45.5% | 107% | 101% | – | 98.2% | 109% | 118% | – | 88.1% | 2.41% (active) | 100% | 100% | 112%
COc1ccc(/C=C/c2nnc(/C=C/c3ccc(OC)c(OC)c3)o2)cc1OC | 25.4% | 63.5% | 35.3% | 15.6% | 9.91% (active) | 32% | 49.2% | 14.8% | 57.1% | 17.8% | 27.4% | 41.9% | 12.5% | -11.8% (active) | – | 5.44% (active) | 12.8% | 22%
COc1cc(Cc2cc(-c3ccccc3)n[nH]c2=O)cc(OC)c1OC | 65.5% | 68.5% | 73% | 44.5% | 52.9% | 53.5% | 84.2% | 19.3% | 71.8% | 54.7% | 60% | 69.8% | 61.3% | 61.4% | – | 18.4% | 74.3% | 56.3%
O=C1CC(=O)N(C(=O)c2nn(-c3ccc(Cl)cc3)cc2O)N1 | 39.3% | 43.1% | 38.8% | 27.4% | 5.35% (active) | 44.5% | 46.9% | 5.55% (active) | – | 62.3% | 53.3% | 43.3% | -7.1% (active) | 39.7% | 66.1% | 47.5% | 50.7% | -13.4% (active)
O=C(CSc1nnc(-c2cccnc2SCc2ccccc2)o1)Nc1nc(Cl)cc(Cl)n1 | 102% | 83.7% | 90.6% | 105% | 83.1% | 104% | 107% | 92.8% | 94% | 92% | 105% | 99.7% | 96.8% | 101% | 113% | 92% | – | –
CC(=O)COc1ccc(Cl)cc1Cl | 106% | 93% | 110% | 110% | 107% | 107% | 106% | – | – | 105% | 107% | 109% | 103% | 114% | 112% | 110% | 103% | 114%
CCCCCCCCCCOC(c1ccccc1)c1ccccc1 | 83% | 85.5% | 87.8% | 101% | 75.8% | 83.6% | 105% | 85.6% | 95.7% | 88.4% | 94.2% | 94.2% | 89.6% | 102% | 102% | 90.9% | 98% | 104%
Cc1ccc(NC(=O)N2CCCCC2)cc1[N+](=O)[O-] | 91.1% | 94.9% | 84.2% | 108% | -29.1% (active) | 39.5% | 108% | 106% | – | 95.5% | 106% | 81.1% | – | 92.6% | -0.113% (active) | 90.8% | 102% | 99.4%
CC1=NN(C(=O)c2nn(-c3ccc(Cl)cc3)cc2O)C(=O)C1 | 52.5% | 40.3% | 44.1% | 24% | 42.3% | 45.6% | 52.4% | 15.3% | – | 63.2% | 56.9% | 38.4% | 67% | 51.9% | 74.5% | 50.9% | 56.5% | 53%
O=C1c2c(c(=O)[nH]c3ccccc23)CCN1Cc1ccccc1 | 102% | 97.1% | 92.7% | 108% | 90.6% | 103% | 122% | – | – | 98.4% | 111% | 110% | 104% | 90.4% | 104% | 102% | 99.8% | –
